Screening data: PubChem, several laboratories
Shown are actives, neighbours in structure and some others; about 22% of the full set was active somewhere.
CYP2C9 act: human CYP2C9 activators, primary screen, biochemical, luminescence | Cytochrome P450 2C9 (Homo sapiens), P11712 | AID 1024, 2008 | 96,000 compounds, 1.4% hits | activation factor at 5 µM | recombinant CYP2C9, luciferin-H conversion; hits give high values; factor 1 = untreated enzyme, 0 = blocked;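 active = activation factor of 2 or more for CYP2C9 at a 5 µM dose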;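 also: 0 = sulfaphenazole-blocked wells and 1 = vehicle-only wells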
Target sequence (P11712 whole entry, looked up): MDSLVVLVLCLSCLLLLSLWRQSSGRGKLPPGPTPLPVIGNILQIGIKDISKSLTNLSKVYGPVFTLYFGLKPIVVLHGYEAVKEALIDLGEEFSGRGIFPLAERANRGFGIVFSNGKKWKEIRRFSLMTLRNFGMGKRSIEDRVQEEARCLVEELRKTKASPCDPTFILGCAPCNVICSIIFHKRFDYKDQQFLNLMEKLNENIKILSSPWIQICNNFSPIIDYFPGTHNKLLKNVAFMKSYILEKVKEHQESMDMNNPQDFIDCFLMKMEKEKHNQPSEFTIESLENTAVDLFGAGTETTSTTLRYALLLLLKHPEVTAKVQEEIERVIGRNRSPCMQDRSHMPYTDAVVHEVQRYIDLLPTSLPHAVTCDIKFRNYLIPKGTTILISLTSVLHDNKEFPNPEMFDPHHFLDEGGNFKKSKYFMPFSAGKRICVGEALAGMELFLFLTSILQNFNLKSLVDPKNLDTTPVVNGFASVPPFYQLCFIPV
Measles CPE: compounds protecting cells from measles virus cytopathic effect, primary screen, measles RdRp inhibitor project, single point, MLSMR library, absorbance. Measles virus-infected cells, CPE protection. protection (pct of control), % at 4 µM. 140,000 compounds, 1.5% hits; in the data active = protection mostly above about 24%, no sharp cut-off; inactive = mostly below about 26%
CYP2C19 act: human CYP2C19 activators, primary screen, biochemical, luminescence. Cytochrome P450 2C19 (Homo sapiens), P33261. recombinant CYP2C19, luciferin-H EGE luminescence; hits give high values; 0 = fully inhibited enzyme, 1 = untreated enzyme. activation factor at 5 µM. 96,000 tested, under 10 active;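 active = activation factor of at least 2 at 5 µM in the primary screen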;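 also: 0 = wells with 2.5 mM tranylcypromine and 1 = vehicle-only wells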
CYP2C9 inh: blockers of cytochrome P450 2C9 activity – biochemical, luminescence, ADME assay, primary screen; AID 777, 2007; 96,000 compounds, 20% hits; inhibition, % at 5 µM; CYP2C9 Supersomes, luciferin-H conversion;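 active = blocking of liver enzyme CYP2C9 beyond about 50% at 5 µM, limit read from the data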
CYP2C19 inhib: blockers of cytochrome P450 2C19 activity – biochemical, luminescence, ADME assay, primary screen; P33261; CYP2C19 Supersomes, luciferin-H EGE luminescence, 30 min; inhibition, % at 5 µM; 96,000 compounds, 21% hits; AID 778, 2007;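 active = CYP2C19 inhibition above a set limit at 5 µM in the primary screen, cut at about 50% in these data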;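 also: plate controls were negative control wells for no effect and 2.5 mM tranylcypromine positive control for full effect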
Starred values were filed as active, the others as inactive; . = not tested or not shown.

SMILES	CYP2C9 act	Measles CPE	CYP2C19 act	CYP2C9 inh	CYP2C19 inhib
CCOC(=O)C1=C(C)NC(=S)N(C(C)=O)C1c1ccc(Cl)cc1 (stereo not drawn)	.	23.5	.	.	.
CCOC(=O)NCCc1ccc(OC)cc1	0.4	2.3	0.2	63.6*	82.8*
Cc1cc(=O)oc2cc(OCC(=O)N3CCCC(C)C3)ccc12 (stereo not drawn)	1.4	20.2	0.7	-43.3	28.9
Cc1ccc(S(=O)(=O)Nc2cc(C)nn2-c2ccccc2)cc1	0	9.4	1	99.6*	4.3
O=C1CN(C(=O)OCc2ccccc2)c2ccccc2N1	0.6	9.0	0.3	42.9	69.3*
CCOC(=O)C1=NN(c2ccccc2)C2(S1)SC(C(C)=O)=C(C)N2c1ccccc1 (stereo not drawn)	0.6	30.5	1.2	43.8	-20.4
C/C(=N\NC(=S)Nc1c(C)cccc1C)c1ccc(OC(F)F)cc1	.	9.3	.	.	.
CC(C)C(=O)Nc1cccc(C(=O)NCCc2ccc(S(N)(=O)=O)cc2)c1	0.3	12.2	0.9	75.0*	5.8
Cc1cc2cc(CN(Cc3cccs3)S(=O)(=O)c3ccc4c(c3)OCCO4)c(=O)[nH]c2cc1C	.	23.9	.	.	.
CC(C)CCNC(=O)CO/N=C/c1ccccc1OC(F)F	.	21.8	.	.	.
CC1CCCCN1C(=O)C12CCC(C)(/C(=N/O)C1)C2(C)C (stereo not drawn)	1.1	5.1	1.1	-9.4	-7.3
Cc1ccc2nc3ccc(N4CCN(C)CC4)nn3c(=O)c2c1	1	9.1	0.8	2.1	20.6
COc1ccc(N(CC(=O)NCc2cccc(OC)c2)S(=O)(=O)c2c(C)noc2C)cc1	0.4	16.9	0.1	63.5*	91.9*
CN(c1ccccc1C(=O)Nc1ccc2c(c1)OCO2)S(C)(=O)=O	.	7.9	.	.	.
C/C(N)=C(/C#N)C(=O)COC(=O)CCSc1ccccc1Cl	1	5.2	0.4	-0.2	64.4*
O=C(CSc1nc(-c2ccco2)cc(C(F)(F)F)n1)Nc1ccc2c(c1)CCC2	0.6	7.8	0.9	35.8	11.6
CCOC(=O)c1oc2ccc3c(c2c1C)C(=O)CC1(CCN(C(=O)OCC)CC1)O3	0.5	18.8	0.5	51.0*	52.1*
O=C(NC1CCSC1=O)c1cccc(C(=O)NC2CCSC2=O)c1 (stereo not drawn)	0.9	6.0	0.9	5.4	5.5
COc1ccc(C(=O)c2ccc(OC)c3cccc(O)c23)cc1OC	0.2	15.7	0.5	83.7*	49.9
CCOC(=O)c1sc(NC(=O)Cn2nnc3sc4c(c3c2=O)CCCC4)nc1C	0.4	0.7	0.7	55.0*	25.7
COc1cc2[nH]c(=O)n(CCC(=O)NCc3cccnc3)c(=O)c2cc1OC	1	66.6*	1	1.0	2.0
Nc1nc2ccc(Oc3ccccc3)cc2s1	0.3	21.1	0.3	71.1*	67.5*
COc1ccc(NS(=O)(=O)c2cccc(Cl)c2)cc1S(=O)(=O)N1CCCCC1	.	9.4	.	.	.
CCOC(=O)c1c(C)oc2ccc(O)c(CN3CCCCC3)c12	1.1	1.2	1	-7.1	-1.7
Cc1noc(C)c1S(=O)(=O)N(CCc1ccccc1)Cc1ccccc1	0.2	3.2	0.6	76.2*	40.9
COc1ccc(C(=O)NCC2CCCO2)cc1 (stereo not drawn)	.	8.7	.	.	.
O=c1oc2ccccc2c(Nc2cccc3ccccc23)c1[N+](=O)[O-]	0.4	11.3	0.1	62.2*	90.9*
COc1ccc(N2CCN(S(=O)(=O)c3ccc(Cl)c(C(F)(F)F)c3)CC2)cc1	1.3	20.0	0.8	-28.3	17.9
Cc1cccc(C(=O)NNC(=O)CN2C(=O)c3ccccc3C2=O)c1	.	16.1	.	.	.
O=S(=O)(c1cc(F)cc(F)c1)N1CCN(c2ncccn2)CC1	0.5	2.8	0.3	46.7	71.7*
